The supplement of paper PMC9897528

tested on: Scedosporium aurantiacum CBS 136046; assay: growth inhibition relative to DMSO control (OD600); higher = more antifungal activity, active = 80 or more; extreme values may be limits of the assay; details: 5 µM; 72 h; 37 °C
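Note: conidia screened in RPMI 1640 medium under 5% CO2, growth read by spectrophotometer, medium with 0.5% DMSO serving as the untreated reference.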

Growth inhibition, inactive:
CCNC(=O)Nc1cc(-c2ccccc2)c(-c2cncc(C(=O)O)c2)cn1 8.53%
CO[C@@]1(NC(=O)Cc2cccs2)C(=O)N2C(C(=O)O)=C(COC(N)=O)CS[C@@H]21 20.8%
Cc1cc(C2CCCCC2)n(O)c(=O)c1 18.5%
N#CCN1C(=O)COc2cc(F)c(N3C(=O)c4ccccc4C3=O)cc21 0%
O=c1[nH]cnc2c1ncn2[C@H]1CC[C@@H](CO)O1 10.6%
COc1nc2ccc(Br)cc2cc1[C@@H](c1ccccc1)[C@@](O)(CCN(C)C)c1cccc2ccccc12 43.6%
Cc1ncc([N+](=O)[O-])n1CC(O)CN1CCOCC1 (centres undefined) 31%
Oc1c(C(Nc2nc3ccccc3s2)c2ccc(OC(F)F)cc2)ccc2cccnc12 (centres undefined) 12%
N[C@H](CCC(=O)N[C@@H](Cc1c[nH]c2ccccc12)C(=O)O)C(=O)O 1.28%
O=S(=O)(Nc1cccc2cccnc12)c1ccccc1 13.6%
CC(=O)N[C@H](C)C(=O)N[C@H](Cc1ccccc1)C(=O)O 10.8%
CCOC(=O)/C=C/[C@H](C[C@@H]1CCNC1=O)NC(=O)[C@H](CC)n1cccc(NC(=O)c2cc(C)on2)c1=O 2%
O=[N+]([O-])/C(Br)=C/c1ccc(Br)o1 0.879%
CCC[C@@H]1C[C@@H](C(=O)N[C@@H]([C@H]2O[C@H](SC)[C@H](O)[C@@H](O)[C@H]2O)[C@H](C)Cl)N(C)C1 16.8%
